# Compounds with a hit are over-represented: about 28% of the library has one in this group of screens.
# CYP2C19 inhib = blocks human cytochrome P450 2C19. P33261. inhibition, % at 5 µM. 96,000 compounds, 21% hits. CYP2C19 Supersomes, luciferin-H EGE luminescence, 30 min;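 active = CYP2C19 inhibition above a set limit at 5 µM in the primary screen, cut at about 50% in these data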;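 also: plate controls were negative control wells for no effect and 2.5 mM tranylcypromine positive control for full effect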
# CYP2C9 inhib = blocks human cytochrome P450 2C9. P11712. CYP2C9 Supersomes, luciferin-H conversion, luminescence. inhibition, % at 5 µM. 96,000 compounds, 20% hits. AID 777;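 active = blocking of liver enzyme CYP2C9 beyond about 50% at 5 µM, limit read from the data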
# CYP2C19 act = activators of human cytochrome P450 2C19; P33261; recombinant CYP2C19, luciferin-H EGE luminescence; active compounds read high; 0 = fully inhibited enzyme, 1 = untreated enzyme; activation factor at 5 µM; 96,000 tested, under 10 active;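 active = activation factor of at least 2 at 5 µM in the primary screen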;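 also: 0 = wells with 2.5 mM tranylcypromine and 1 = vehicle-only wells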
# Mac1 fbg inh = inhibitors of human CD11b/CD18 binding to fibrinogen; AID 1497; 93,000 compounds, 0.54% hits; inhibition, % at 10 µM; P05107+P11215; K562 CD11b/CD18 adhesion to fibrinogen, ATPlite luminescence; Mn2+ added to activate the integrin;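 active = primary inhibition of 50% or more at 10 µM, then 40% or more on retest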
# Target sequence (P05107 whole entry, looked up, other chains not shown): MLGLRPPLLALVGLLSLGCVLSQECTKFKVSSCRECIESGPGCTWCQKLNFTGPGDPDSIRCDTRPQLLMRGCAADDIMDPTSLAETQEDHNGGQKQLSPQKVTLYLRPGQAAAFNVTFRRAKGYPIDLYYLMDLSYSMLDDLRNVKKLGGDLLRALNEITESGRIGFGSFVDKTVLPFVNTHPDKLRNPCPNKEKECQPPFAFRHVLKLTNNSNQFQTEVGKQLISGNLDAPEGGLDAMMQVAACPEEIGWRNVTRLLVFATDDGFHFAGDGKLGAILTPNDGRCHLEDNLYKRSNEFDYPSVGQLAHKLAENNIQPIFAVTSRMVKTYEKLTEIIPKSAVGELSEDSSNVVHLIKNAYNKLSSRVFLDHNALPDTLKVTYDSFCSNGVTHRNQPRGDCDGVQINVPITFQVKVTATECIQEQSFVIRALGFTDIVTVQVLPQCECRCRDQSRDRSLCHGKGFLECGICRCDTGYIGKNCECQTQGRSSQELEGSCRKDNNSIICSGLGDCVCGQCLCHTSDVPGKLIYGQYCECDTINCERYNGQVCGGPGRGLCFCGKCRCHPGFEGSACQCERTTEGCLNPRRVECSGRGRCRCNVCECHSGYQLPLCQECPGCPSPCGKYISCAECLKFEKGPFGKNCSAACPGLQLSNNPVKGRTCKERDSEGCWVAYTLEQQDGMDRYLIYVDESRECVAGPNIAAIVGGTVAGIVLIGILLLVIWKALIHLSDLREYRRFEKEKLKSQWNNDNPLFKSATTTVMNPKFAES
# CYP2C9 activ = increases human cytochrome P450 2C9 activity | P11712 | recombinant CYP2C9, luciferin-H conversion, luminescence; active compounds read high; factor 1 = untreated enzyme, 0 = blocked | 96,000 compounds, 1.4% hits | AID 1024 | activation factor at 5 µM;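 active = activation factor of 2 or more for CYP2C9 at a 5 µM dose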;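 also: 0 = sulfaphenazole-blocked wells and 1 = vehicle-only wells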
# Mac1 fbg enh = increases human CD11b/CD18 adhesion to fibrinogen; P05107+P11215; K562 CD11b/CD18 adhesion to fibrinogen, ATPlite luminescence; activation, % at 10 µM; 93,000 compounds, 0.07% hits; AID 1499;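 active = 10 µM primary screen giving 50% or more activity, confirmed by 40% or more on retest at that dose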
# * = called active by the depositor; . = no result shown.
SMILES,CYP2C19 inhib,CYP2C9 inhib,CYP2C19 act,Mac1 fbg inh,CYP2C9 activ,Mac1 fbg enh
COC(=O)Cn1cnc2sc(C)c(S(=O)(=O)N3CCN(c4ccccc4OC)CC3)c2c1=O,27,51*,0.7,-2,0.5,-8
CCC(C)NC(=O)C1=C(C)C(=O)OC12CCC(C)CC2 (centres undefined),82*,39,0.2,0,0.6,2
Cc1cc(C)n(-c2ccc(-n3ccnc3)nn2)n1,99*,40,0,22,0.6,-5
Cc1ccc(NC(=O)c2oc3c(c2C)C(=O)CC(C)(C)C3)cc1,77*,11,0.2,8,0.9,-4
CS(=O)(=O)N(Cc1ccccc1)c1ccc(C(=O)Nc2ccc3c(c2)OCO3)cc1,-1,6,1,3,0.9,-1
CN(c1ccccc1)S(=O)(=O)c1ccc(C(=O)OCC(=O)N2CCOCC2)cc1,55*,48,0.5,3,0.5,4
CNc1oc(-c2ccc(Cl)cc2)nc1P(=O)(c1ccccc1)c1ccccc1,22,64*,0.8,.,0.4,.
CCOc1ccc(N2CC(C(=O)Nc3cccc(C)c3C)CC2=O)cc1 (centres undefined),8,34,0.9,0,0.7,-2
CC1CCN(c2nc(-c3ccncc3)nc3ccccc23)CC1,93*,76*,0.1,-15,0.2,2
COc1ccc(C2C(C(=O)NCc3cccnc3)c3ccccc3C(=O)N2C)cc1OC (centres undefined),-14,70*,1.1,9,0.3,-1
COc1ccc(S(=O)(=O)N2CCN(C(=O)c3cccc(Cl)c3)CC2)cc1,39,15,0.6,5,0.9,0
O=C1C2C3C=CC(C3)C2C(=O)N1c1cccnc1 (centres undefined),-10,-10,1.1,1,1.1,-1
O=C(CCn1cccc1)NCc1ccc(Cl)cc1,64*,-4,0.4,-12,1,-2
COc1cccc(OC)c1C(=O)n1nc(C)cc1C,2,-23,1,-5,1.2,2
COc1ccc(NC(C)=O)cc1NC(=O)CSc1nnc(-c2cccnc2)n1C,4,-10,1,-25,1.1,-1
CCC(C)(C)n1nnnc1C(c1ccc2ncccc2c1)N1CCN2CCCC2C1 (centres undefined),59*,3,0.4,-15,1,1
O=C(N/N=C/c1ccc2c(c1)OCO2)c1ccc(Br)o1,.,.,.,2,.,0
Cc1nnc(NC(=O)C2CCCCC2)s1,41,5,0.6,-20,0.9,-3
CCSc1nnc(NC(=O)C2(C)Cc3ccccc3C(=O)O2)s1 (centres undefined),-4,74*,1,26,0.3,-1
CCCCc1c(O)nc(SCC(=O)NCCc2ccc(OC)c(OC)c2)[nH]c1=O,10,14,0.9,-13,0.9,3
CCOc1ccc(Cl)cc1CSc1n[nH]c(CC)n1,94*,72*,0.1,-10,0.3,1
COc1ccc(C(=O)NC(=O)COC(=O)C2COc3ccccc3O2)cc1 (centres undefined),-14,31,1.1,-6,0.7,-3
CCOc1ccc(CCNC(=O)Cn2c(=O)oc3ccccc32)cc1OCC,84*,62*,0.2,-2,0.4,-2
Cc1ccc(CCNC(=O)CCSCc2ccc(Cl)cc2)cc1,.,.,.,-2,.,2
CC1CCN(Cc2csc(N)n2)CC1,-27,0,1.3,-5,1,-5
SMILES,CYP2C19 inhib,CYP2C9 inhib,CYP2C19 act,Mac1 fbg inh,CYP2C9 activ,Mac1 fbg enh
CC1(C)NC(=O)N(CCCSc2ccc(Cl)cc2)C1=O,93*,62*,0.1,5,0.4,-3
Cc1ccc(-c2nnc(SCC(=O)Nc3ccc(S(=O)(=O)N4CCCCCC4)cc3)o2)cc1,8,25,0.9,4,0.7,6
CC12CCC(C(=O)Nc3cccc4ccccc34)(C1Br)C2(C)C (centres undefined),29,18,0.7,.,0.8,.
CCn1c(SCC(=O)Nc2ccc3c(c2)oc2ccccc23)nnc1-c1ccc(N)cc1,31,78*,0.7,41,0.2,14
Clc1ccc(CN2CCN(c3ncnc4scc(-c5cccs5)c34)CC2)cc1,84*,29,0.2,64,0.7,-4
CN(C)S(=O)(=O)NCc1ccc2c(c1)OCO2,69*,30,0.3,-5,0.7,-4
O=S(=O)(NCc1ccccc1)c1ccc(S(=O)(=O)N(Cc2cccs2)CC2CCCO2)cc1 (centres undefined),1,28,1,9,0.7,-4
CCc1ccc2c(COC(=O)c3n[nH]c4ccccc34)cc(=O)oc2c1,58*,81*,0.4,7,0.2,-3
CCOC(=O)c1cc(C#N)c(SCC(=O)c2cc(C#N)c(SC)nc2C)nc1C,45,99*,0.5,21,0,2
CCOC(=O)C(NC(=O)CCC(=O)Nc1ccc(S(N)(=O)=O)cc1)C(O)c1ccccc1 (centres undefined),18,13,0.8,-13,0.9,-2
CC(=O)Oc1ccc(OC(C)=O)c(SCCCCCN2CCOCC2)c1,9,-4,0.9,.,1,.
CN(C)S(=O)(=O)N1CCN(C(=O)c2cccs2)CC1,76*,-8,0.2,0,1.1,-3
O=S(=O)(Nc1ccccc1)c1ccc(F)cc1,92*,72*,0.1,-5,0.3,-2
O=C1CC(c2ccc(F)cc2)CC(O)=C1C=NCCN1CCN(C(=O)Nc2ccccc2)CC1 (centres undefined),77*,54*,0.2,-1,0.5,-6
CCn1c(SCC(=O)Nc2nonc2C)nnc1-c1ccco1,86*,32,0.1,13,0.7,4
COC(=O)c1cc(Br)c(=O)n(-c2cc(C)on2)c1,59*,50*,0.4,-5,0.5,-2
O=C(O)c1cc([N+](=O)[O-])c(N2CCCC2)c([N+](=O)[O-])c1,.,.,.,-8,.,-2
CN=c1sc2ccccc2n1CC(O)COc1ccccc1 (centres undefined),96*,71*,0,10,0.3,0
CCOC(=O)c1ccccc1NC(=O)CSc1ncc(C(=O)OCC)c(N)n1,40,88*,0.6,-15,0.1,2
CCCCc1ccc(S(=O)(=O)Nc2cc(C)on2)cc1,44,96*,0.6,-16,0,3
COC(=O)c1c(C(=O)OC)n(CCCN)c2ccc(C)cc12,25,6,0.7,-15,0.9,2
